# Hit rate of the full screen: of about 320,000 compounds, about 1,300 (0.41%) were called active. Inconclusive results (about 3%) are left out. The rule behind the calls is not given here. Only a sample is shown. Potency and affinity values are given separately. Peptide text beside a SMILES is read from it. * marks the point of attachment. Boc = CC(C)(C)OC(=O)*; OtBu = CC(C)(C)O*
# Experiment: growth inhibition of non-replicating M. tuberculosis (AID 488890);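 note: plate controls were DMSO cells for no effect and high antibiotic wells for full effect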
# Details: Mycobacterium tuberculosis non-replicating, at 25 µM, stronger effect = higher value
row,Compound,inhibition [%]
1,Cc1c(C(=O)O)[nH]c2c1C(=O)CC(c1ccccc1)C2 (stereo unspecified),4.15
2,Cc1oc2c(c(=O)c1C)C(=O)CC(c1ccccc1)C2 (stereo unspecified),-6.93
3,Cc1cc(Cl)ccc1N1C(=O)CC(NNC(=O)c2cccnc2)C1=O (stereo unspecified),5.86
4,CCS(=O)(=O)N1CCC(NC(=O)C2CCCCC2)CC1,-9.82
5,CC(C)NC(=O)NNC(=O)c1cc(COc2cc(Cl)cc(Cl)c2)on1,31.8
6,CCOC(=O)c1csc(N)n1,-4.96
7,CCC(=O)NNC(=O)c1cc(COc2cc(Cl)cc(Cl)c2)on1,40
8,CC(=O)c1csc(COc2ccccc2)n1,-0.92
9,CCOC(=O)c1csc(-c2ccc(OC)c(OC)c2)n1,32.3
10,CCOC(=O)c1csc(NC(=O)COc2ccc(Cl)cc2Cl)n1,80.3
11,CCOC(=O)c1csc(NC(C)=O)n1,-1.23
12,Cc1onc(-c2ccccc2)c1-c1csc(COc2ccccc2)n1,33.1
13,COc1ccc(OC)c(Nc2nc(N)nc(CSc3nnc(N)s3)n2)c1,-6.45
14,N#CC1(NC(=O)CSc2nnc(-c3ccccc3F)n2N)CCCCC1,-6.24
15,O=C(CCN1C(=O)C2CC=CCC2C1=O)NC1CCCCC1 (stereo unspecified),-1.44
16,COc1ccc(-c2cn(-c3ccc(Cl)cc3)c3[n+]2CCCCC3)cc1,10.6
17,O=C(c1ccc(N2CC3CC(C2)c2cccc(=O)n2C3)c([N+](=O)[O-])c1)N1CCCC1 (stereo unspecified),-6.65
18,O=C(C1=NN[C@@H]2C(=O)N(Cc3ccccc3)C(=O)[C@H]12)c1ccc(F)cc1,5.43
19,N#CCP(=S)(c1ccccc1)c1ccccc1,24.1

row,Compound,inhibition [%]
1,CCCNC(=O)C(Cc1ccccc1)NC(=O)c1ccc(-c2ccccc2)cc1 (stereo unspecified),4
2,COc1ccc(CN(CC2CCC(C(=O)O)CC2)C(=S)Nc2cc(Cl)ccc2OC)cc1 (stereo unspecified),2.05
3,CC(NC(=O)C(CC(=O)OC(C)(C)C)NC(=O)OC(C)(C)C)C(N)=O (stereo unspecified) (Boc-Asp(OtBu)-Ala-NH2; configuration not given here),-0.24
4,Cc1onc(C(=O)NN)c1-c1csc(COc2ccc(Cl)cc2)n1,13.2
5,CC(=O)c1csc(COc2ccc(Cl)cc2)n1,38.9
6,CCOC(=O)c1csc(NC(=O)c2ccc(OCC)cc2)n1,19.8
7,Cc1onc(-c2ccc(Cl)cc2Cl)c1-c1csc(COc2ccccc2)n1,-7.56
8,Nc1nonc1-c1noc(COc2ccccc2Cl)n1,5.72
9,CCOC(=O)c1ccccc1-c1csc(N)n1,6.53
10,CCn1cc(C(=O)NCC2CCCO2)c(=O)c2cc(S(=O)(=O)N3CCCCCC3)ccc21 (stereo unspecified),4.04
11,COc1ccccc1C(=O)Nc1c2c(nn1-c1cccc(C)c1C)CS(=O)(=O)C2,2.28
12,CC(C)c1ccc(NC2CCCN(C(=O)c3ccc(Cn4cnnn4)cc3)C2)cc1 (stereo unspecified),10.9
13,CS(=O)(=O)N1CCCC(C(=O)Nc2ccc(F)c(F)c2)C1 (stereo unspecified),-12.2
14,Nn1c(SCC(=O)Nc2ccc3c(c2)OCCO3)nncc1=O,-11.2
15,Cc1ccc(N/C=C/C(=O)C(C)(C)C)c(O)c1,6.34
16,CCOc1ccccc1N/C=C/C(=O)C(C)(C)C,0.25
17,Cc1ccc(N/C=C/C(=O)c2ccco2)c(O)c1,12.5
18,NC(=O)c1ccccc1N/C=C/C(=O)c1ccco1,-0.65
19,C=C(C)COc1ccc(-c2[nH]ncc2Oc2ccc(OC)cc2)c(O)c1,-5.21

row,Compound,inhibition [%]
1,COc1ccc(C(c2c(N)[nH]c(=S)[nH]c2=O)c2c(N)[nH]c(=S)[nH]c2=O)cc1,-18.4
2,COc1ccc(-c2csc(-c3ccc(O)cc3)n2)cc1,40
3,COc1ccc(-c2nc(CCl)cs2)cc1,7.52
4,O=C(CSc1c2c(nc3cc(Cl)ccc13)CCCC2)NCCCN1CCOCC1,50
5,Cc1[nH]c(=S)c(C#N)c2c1CCCC2,16.1
6,COc1ccc(CNc2nc3nc(C)c(Cl)c(=O)n3[nH]2)cc1,28.1
7,CC(OC(=O)c1cc(S(=O)(=O)N2CCOCC2)ccc1Br)C(=O)N1CCOCC1 (stereo unspecified),6.34
8,CCC1Oc2ccccc2N(CC(=O)NCCCN2CCCCC2CC)C1=O (stereo unspecified),1.4
9,CC(=O)Nc1ccc(NC2=CC(=O)c3ccccc3C2=O)cc1,-2.89
10,CCOC(=O)c1ccc(NC2c3ccccc3C(=O)N2c2ccccn2)cc1 (stereo unspecified),-6.64
11,CCOC(=O)c1ccccc1NC1OC(=O)c2ccccc21 (stereo unspecified),-8.12
12,CCOC(=O)c1ccc(NC(=O)C(C)N2C(=O)c3ccccc3C2=O)cc1 (stereo unspecified),-8.22
13,O=C1C=C(Nc2ccccc2)C(=O)c2ccccc21,56.9
14,NS(=O)(=O)c1ccc(NC2=CC(=O)C(=O)c3ccccc32)cc1,36.2
15,CCOC(=O)c1c(C)[nH]c(C(=O)COC(=O)Cn2cc(C(F)(F)F)ccc2=O)c1C,2.63
16,CCCc1nnc(NC(=O)CCC(=O)Nc2ccc(F)cc2)s1,-5.14
17,CCN(C(=O)c1ccc(Cl)c(S(=O)(=O)Nc2c(C)n(C)n(-c3ccccc3)c2=O)c1)c1ccccc1,5.47
18,CCN(CC)C(=O)Cn1cc(C(=O)C(=O)N2CCCc3ccccc32)c2ccccc21,16.8

# Reference: PubChem BioAssay AID488890 (Southern Research Specialized Biocontainment Screening …, 2010)
